The structures appear in SMILES notation. The whole screen tested about 310,000 compounds, of which about 18,000 (5.8%) were called active. Another 22% or so got no clear call; they are omitted. The list comes from a sample in which actives are over-represented; it also holds similar structures and randomly drawn compounds. A call without a number means that no potency is given here. Values without a mark were called inactive. Calls come from the whole dose curve; as a rule, active = well fitted inhibition curve with a large enough effect; inconclusive = small, poorly fitted or top-dose-only effect, or another doubt; inactive = no such curve, though single readings can be large or run the other way.
Potency is the fitted concentration of half-maximal effect.

The nature of the experiment: Primary qHTS for delayed death inhibitors of the malarial parasite plastid, 48 hour incubation. As to conditions: P. falciparum luciferase growth in erythrocytes; series mostly up to 28.7 µM. In outline: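 Erythrocytes infected with P. falciparum carrying an integrated firefly luciferase reporter (2% hematocrit, 0.1% parasitemia final) were exposed to compounds in RPMI 1640 with 0.5% Albumax at 37 C, 5% CO2. Growth inhibition was scored as reduced luminescence.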
Consider `Cc1ccc(NC(=O)CN(C)C(=O)COC(=O)C(C)(C)Oc2ccc(Cl)cc2)cc1`, for which the Potency result is “inactive”. Still for that read-out and setting: with `Brc1ccccc1CN1CCC(Cc2ccccc2)CC1` the entry was “inactive”; with `Cc1ccc(CNC(=O)Cn2cnc(S(=O)(=O)N3CCCCC3)c2)o1`, “inactive”; with `CCN(CC(=O)Nc1ccccc1C(F)(F)F)C(=O)C1CCN(C(=O)Nc2ccccc2)CC1`, 11.7 µM (active). Same read-out and setting: for `CCCOC1CCCN(C(=O)c2cc(COc3cncc(Cl)c3)on2)C1` (stereo not drawn) the value was “inactive”. Take `Cc1ccccc1Nc1c(-c2ccccc2)nc2ncccn12`: the Potency entry is “inactive”. On the same count and under the same terms, with `CC(=O)N1CCN(CC(c2ccccc2)c2ccccc2)CC1` the entry was “inactive”. Still for that read-out and setting: for `CCN(CC)C(=O)C(=O)Nc1cccc(Br)c1` the value was “inactive”; for `COc1ccccc1CN(C)C(=O)C1(c2ccc(Cl)cc2)CC1`, “inactive”. With `O=C(Nc1ccccc1N1CCOCC1)c1ccc(OCc2cscn2)cc1`, the Potency result is “inactive”. The same measure, in the same setting: with `CCC(c1nnnn1Cc1ccco1)N(CCc1ccccc1)Cc1cc2cccc(C)c2[nH]c1=O` (stereo not drawn) the figure was 11.7 µM (active); with `CCCCn1c(SCC(=O)N2CCOCC2)nc2c1c(=O)n(C)c(=O)n2C`, “inactive”; with `O=C(C1CCN(Cc2ccc(Cl)cc2)CC1)N1CCN(Cc2ccc3c(c2)OCO3)CC1`, “inactive”.

For `O/N=C(\C[n+]1ccccc1)c1ccc(Br)cc1`, the activity change, negative = inhibition is -29.6% [at 0.00184 µM]. As to `CC(C)Oc1ccc(C(CC(=O)N2CCOCC2)C(C)C)cc1` (stereo not drawn), the Potency result is “inactive”. The same measure, in the same setting: with `C/C(=N/OC(=O)c1c(-c2c(F)cccc2Cl)noc1C)c1cnccn1` the entry was “inactive”; with `Cc1cc(C(=O)N/N=C/c2ccccn2)c2ccccc2n1`, “inactive”. Still for that read-out and setting: with `CCCc1cc(=O)[nH]c2nnc(SCC(=O)Nc3nnc(SCC)s3)n12` the entry was “inactive”; with `COc1ccc2c(C(=O)c3ccc(C)cc3)n(CCC(N)=O)[n+]([O-])c2c1`, “inactive”; with `CCc1ccc(NC(=O)CN2CCC(C(=O)c3ccc(OC)cc3)CC2)cc1`, “inactive”. On the same count and under the same terms, for `O=C(CCc1ccccc1)Nc1cccc(-c2nnc(-c3ccco3)o2)c1` the value was 10.4 µM (active); for `CC(=O)c1ccc(NC(=O)c2cc(-c3cccs3)on2)cc1`, “inactive”.

In the case of `O=C(CSc1nnc(Nc2ccccc2F)s1)NC1CCCC1`, the Potency entry was “inactive”. Still for that read-out and setting: with `O=C(/C=C/c1ccc(Cl)c([N+](=O)[O-])c1)c1cccnc1` the entry was “inactive”; with `CCc1cc(C(N)=O)c(NC(=O)c2ccc(OC)cc2)s1`, “inactive”. On the same count and under the same terms, for `COc1ccc2[nH]c(=O)c(C3c4cc(OC)c(OC)cc4CCN3C(=O)c3ccco3)cc2c1` (stereo not drawn) the value was 13.1 µM (active); for `C[C@H](NC(=O)[C@@H]1Cc2ccccc2CN1C(=O)OC(C)(C)C)C(=O)NC1CCCC1`, “inactive”; for `O=C(Nc1ccc(C(=O)N2CCCCC2)cc1)c1cccc([N+](=O)[O-])c1`, “inactive”. Same read-out and setting: for `CCOc1ncccc1C(=O)OCC(=O)Nc1cccc(S(=O)(=O)N2CCCCCC2)c1` the value was “inactive”; for `S=C(NCc1ccc(Cl)cc1)NC1CCCCC1`, “inactive”; for `COc1ccc(-c2cc3ncccc3cn2)cc1`, “inactive”.

With `Cn1c(N2CCOCC2)c(C=O)c2ccccc21`, the activity change, negative = inhibition is 37.2% [at 0.00184 µM]. For the compound `COc1ccc(Cn2c(=O)sc3ccccc32)cc1OC`, the Potency result was “inactive”. Still for that read-out and setting: with `COc1ccc(C(=O)N2CCCCC2C(=O)Nc2ccc(-n3nc(C)cc3C)cc2)o1` (stereo not drawn) the entry was “inactive”; with `COc1ccc(NS(=O)(=O)c2cc(NC(=O)C3CCCCC3)ccc2N2CCOCC2)cc1`, 10.4 µM (active). The same measure, in the same setting: for `CC(=O)c1cc(-c2ccccc2)n(CC(=O)NC2CCCCC2)c1C` the value was “inactive”. As for `CCC(C(=O)OCCN(CC)CC)c1ccccc1` (stereo not drawn), the Potency result was “inactive”. Still for that read-out and setting: for `COc1ccc(C2/C(=C(/O)c3ccc4c(c3)CC(C)O4)C(=O)C(=O)N2Cc2ccncc2)cc1` (stereo not drawn) the value was “inactive”; for `CCCC(=O)N1CCN(c2nnc(-c3ccc(C)cc3)c3ccccc23)CC1`, 4.15 µM (active); for `Cc1c(C)c(C)c(S(=O)(=O)N2CCC3(CC2)OCCO3)c(C)c1C`, “inactive”. With `Cc1cc(C(=O)NC2CC(C)(C)Cc3c2cnn3-c2ccccc2)n[nH]1` (stereo not drawn), the Potency result was “inactive”.

Regarding `CN(C)[C@@H]1C(=O)C(C(N)=O)=C(O)[C@@]2(O)C(=O)C3=C(O)c4c(O)ccc(Cl)c4[C@@H](O)[C@H]3C[C@@H]12`, the Potency was 2.08 µM (active). On to `Cc1ccc(C(=O)N/C(=C\c2cn(C)c3ccccc23)C(=O)N2CCN(C)CC2)cc1`, for which the Potency result was “inactive”.

With `N#Cc1ccc(Cn2cc(C(=O)c3ccco3)c3ccccc32)cc1`, the Potency entry is “inactive”. Same read-out and setting: with `CCN1C(=NCCc2cccnc2)N[C@@H](c2ccccc2)[C@H](C(=O)OC)[C@H]1C` the entry was “inactive”; with `CC(=O)c1ccc(Cc2ncc(C(F)(F)F)cc2Cl)s1`, 13.1 µM (active); with `O=C(c1cc(-c2cccs2)on1)N1CCCCC1`, “inactive”. The same measure, in the same setting: for `O=C(/C=C/c1cccc([N+](=O)[O-])c1)OCC(=O)N1CCOCC1` the value was “inactive”. Still for that read-out and setting: for `N/C(=N/O)c1cccn1Cc1ccccc1[N+](=O)[O-]` the value was “inactive”.

For the compound `Cc1nn(-c2ccccc2)c(C)c1NC(=O)CCl`, the Potency is 4.65 µM (active). Same read-out and setting: with `C[C@H](NC(=O)C1CC(=O)N(c2ccc3c(c2)OCO3)C1)C(=O)NCc1ccco1` (stereo partly drawn) the entry was “inactive”; with `OCC[C@H]1C[C@H](O)[C@@H](O)[C@]2(CCc3ccccc3O2)O1`, “inactive”.

`O=C(NCc1ccncc1)NC12CC3CC(CC(C3)C1)C2`: the Potency entry was “inactive”. Turning to `O=C(NCCN1CCN(C(=O)c2cccc([N+](=O)[O-])c2)CC1)C(=O)NCc1ccc(Cl)cc1`, the Potency result was “inactive”. The same measure, in the same setting: with `COc1ccc(/C=C/C(=O)Nc2cccnc2)cc1OC` the entry was “inactive”. Same read-out and setting: with `CCOC(=O)c1nnn(-c2nonc2-n2cccc2)c1CN1CCC(C(=O)OCC)CC1` the figure was 0.185 µM (active); with `Cc1ccc(C(=O)N/C(=C/c2cccs2)C(=O)N2CCCCC2)cc1`, “inactive”. Still for that read-out and setting: for `COc1ccc(C(=O)OCC(=O)c2ccc(C)c(S(=O)(=O)N3CCOCC3)c2)cc1OC` the value was “inactive”; for `Cc1ccc(NC(=O)Cn2nnc(C(=O)NCc3ccco3)c2N)c(C)c1`, “inactive”. `CCOC(=O)c1nnn(-c2nonc2-n2cccc2)c1CN1CCOCC1`: the Potency was 7.38 µM (active).

Take `CC(C)CNC(=O)C(=O)NCC(c1ccc2c(c1)OCO2)N1CCOCC1` (stereo not drawn): the Potency entry is “inactive”. As to `C=CCN1C(=NC(=O)COc2ccccc2)SC2CS(=O)(=O)CC21` (stereo not drawn), the Potency entry was “inactive”. Same read-out and setting: for `CCOC(=O)c1cnc(-n2nc(C)cc2C)nc1NNc1cc(C)nc(-c2ccccc2)n1` the value was 3.29 µM (active); for `CC(=O)Oc1cccc(N2C(=O)C3CC=C(Cl)CC3C2=O)c1` (stereo not drawn), 11.7 µM (active); for `CCN(CC(=O)Nc1c(F)cccc1F)C(=O)C1CCC1`, “inactive”. On the same count and under the same terms, for `COc1ccc(/C=N/OCc2ccccc2C#N)c(OC)c1` the value was “inactive”; for `CCOc1ccc(OCc2ccc(C(=O)N(C)c3ccccc3)o2)cc1`, “inactive”. Still for that read-out and setting: for `Cc1cccc(C)c1NC(=O)CNC(=O)c1c(C)nn(-c2ccccc2)c1C` the value was “inactive”; for `CCCCN1C(=O)C(=O)N(CC(=O)Nc2cccc(C(C)=O)c2)C1=O`, “inactive”. For `O=C(Nc1cc(-c2nc3ncccc3o2)ccc1Cl)c1ccco1`, the Potency result is “inactive”.

For the compound `N#Cc1ccc(C(c2nnnn2CCc2ccccc2)N2CCCCCC2)cc1` (stereo not drawn), the Potency is 1.65 µM (active). As to `CCOc1ccc(/C=N/NC(N)=S)cc1`, the Potency entry was “inactive”. Still for that read-out and setting: for `COc1ccc(N2CCN(S(=O)(=O)c3cc(Br)cnc3N)CC2)cc1` the value was “inactive”. Same read-out and setting: for `O=C(NNC(=O)C1CCN(c2ncccn2)CC1)c1ccccc1` the value was “inactive”; for `Cc1ccc(C(=O)COC(=O)CCN2C(=O)C3C4CCC(C4)C3C2=O)cc1C` (stereo not drawn), “inactive”; for `CCCC(=O)N(CCN1CCOCC1)c1nc2ccc(OCC)cc2s1`, “inactive”. Turning to `CC1CC2=C(CC1/C=N/NC(N)=S)C(C)(C)CCC2` (stereo not drawn), the Potency was 13.1 µM (active). The same measure, in the same setting: for `CCCc1nc(SCC(=O)N2CCCC2)c2c(=O)n(C)c(=O)n(C)c2n1` the value was “inactive”; for `Cc1cc(C)c2nc(N3CCC(C(=O)NCCN4CCOCC4)CC3)sc2c1`, “inactive”; for `CC1CCN(C(=O)Cn2cc(C(=O)c3ccco3)c3ccccc32)CC1`, 9.28 µM (active).

Regarding `COc1cccc(OCc2nnc3n2N=C(c2ccccc2)C(CC(=O)O)S3)c1` (stereo not drawn), the Potency entry is “inactive”. Same read-out and setting: for `COc1cc(C)cc(CN2CCC(Cc3ccccc3)CC2)c1O` the value was 0.928 µM (active). On the same count and under the same terms, for `COc1ccc2c(c1OC)C(=O)N(c1ccc(O)cc1)C2` the value was “inactive”; for `O=C(CN1C(=O)NC2(CCOc3ccccc32)C1=O)NCc1ccc(F)cc1` (stereo not drawn), “inactive”. The same measure, in the same setting: with `CSc1nc2ccc(C)cc2c(=O)n1-c1cccnc1` the entry was “inactive”; with `CCc1ccccc1N(CC(=O)NCC1CCCO1)C(=O)CCC(=O)Nc1nccs1` (stereo not drawn), “inactive”. `CC(C)C(c1nnnn1CCc1ccccc1)N1CCN(C(=O)c2ccco2)CC1` (stereo not drawn): the Potency entry is “inactive”.

Take `CCCC(=O)Nc1nnc(-c2ccccc2)o1`: the Potency entry is “inactive”. As to `CC(C)=CCCC1(C)C=Cc2c(ccc3c2[nH]c2cc(O)c(C)cc23)O1` (stereo not drawn), the Potency is 9.28 µM (active). In the case of `OCCN1CCN(c2nnc(-c3ccccc3)c3ccccc23)CC1`, the Potency entry is “inactive”. Still for that read-out and setting: for `Cc1ccn2c(=O)nc(SCC(=O)NCc3ccc(F)cc3)nc2c1` the value was “inactive”; for `Cc1ccc(C(=O)NCC(=O)OCc2nnc(-c3ccccc3)o2)cc1`, “inactive”. Same read-out and setting: for `CCn1nc(C)c(NC(=O)/C=C/c2ccc(OC)c(COc3ccc(Br)cc3)c2)c1C` the value was 8.28 µM (active). On the same count and under the same terms, for `CC(C)Oc1ccc(Oc2ccc(C(F)(F)F)cn2)cc1` the value was “inactive”; for `O=C(O)CSc1c2c(nc3cc(C(=O)Nc4cccc(C(F)(F)F)c4)ccc13)CCCC2`, “inactive”; for `CCOC(=O)C1=C(C)N=C2c3ccccc3C(=O)C2C1c1ccc(Br)cc1` (stereo not drawn), 9.28 µM (active).

Consider `COc1cccc(/C=N/Nc2ccc(Cl)nn2)c1`, for which the Potency result is “inactive”.

On to `Cc1cc2c(cc1C)N(Cc1ccccc1)C1=NCCCN12`, for which the Potency is 11.7 µM (active). Still for that read-out and setting: with `COc1ccc(CC(=O)NC2CCSc3ccccc32)cc1OC` (stereo not drawn) the entry was “inactive”. On the same count and under the same terms, for `COc1cccc(C(=O)Nc2ccc(N3CCN(C(=O)c4ccco4)CC3)cc2)c1` the value was “inactive”; for `CCc1cc(C(=O)c2ccc(OC)cc2)c(NC(=O)CN2CCN(C)CC2)s1`, 5.22 µM (active); for `COc1cc(C(=O)Nn2c(CC(C)C)nc3ccccc3c2=O)cc(OC)c1OC`, “inactive”.

`O=C(O)c1ccc(NC(=O)c2ccc(COc3ccc(Cl)cc3)o2)cc1`: the Potency entry is “inactive”. For the compound `CCCCCc1ccc(-c2ccc(OCC)cc2)nc1`, the Potency entry was “inactive”. Same read-out and setting: for `CN1CCN(c2ccc(NC(=O)c3ccc4c(c3)[nH]c(=O)n4Cc3ccc(F)cc3)cc2)CC1` the value was 11.7 µM (active). The same measure, in the same setting: with `COc1ccc(Cc2nnc(NC(=O)c3cc(OC)c(OC)c(OC)c3)s2)cc1OC` the entry was “inactive”; with `CCN1C(=S)N[C@@H](CCc2ccccc2)[C@H](C(=O)OC)[C@H]1C`, “inactive”.

For the compound `COc1ccc(CNC(=O)c2ccc(Br)s2)cc1OC`, the Potency result was “inactive”.

(Values after PubChem BioAssay AID504832 (National Center for Advancing Translational Sciences (NCATS), 2011).)
